PubChem BioAssay AID489039 (National Center for Advancing Translational Sciences (NCATS), 2010)
Where “and” joins values, the source holds several entries; their conditions need not be identical. Equal entries are not always repeated. Inconclusive results are not listed. Calls of active or inactive are those of the source. Calls follow the shape of the dose curve; as a rule, active = well fitted inhibition curve with a large enough effect; inconclusive = small, poorly fitted or top-dose-only effect, or effect the other way; inactive = no such curve, though single readings can be large or run the other way.

target: Nuclear receptor ROR-alpha (Homo sapiens) (UniProt P35398); assay: ROR alpha selectivity assay for inhibitors of ROR gamma transcriptional activity; conditions: Drosophila S2 Gal4-RORalpha UAS-luciferase, 20 h; series mostly up to 92.2 µM; activity change, negative = inhibition: at the top concentration
Excerpt: NIH Molecular Libraries Probe Production Network [MLPCN] NIH Chemical Genomics Center [NCGC] MLPCN Grant: R03 DA026211-01 Assay Provider: Dan Littman, New York University Assay Overview: The retinoic acid-related orphan receptor (ROR) gamma is a transcription factor that has a central role in the differentiation of Th17 cells, a subset of T helper cells that secrete the inflammatory cytokines IL-17A, IL-17F, and IL-22. Th17 cells have been implicated in graft versus host disease, autoimmune disease and asthma. RORgamma is induced in naive T helper cells in the presence of TGF-beta combined with IL-6, IL-21, or IL-23, and thereafter directs the expression of the Th17 lineage cytokines. To identify nonselective inhibitors, a Drosophila Schneider cell line was stably transfected with two vectors: a gene expressing a fusion of the Gal4 DNA binding domain and the transactivation domain of the ROR alpha, under the control of the metallothionine promoter and a Photinus luciferase reporter regulated by the Gal4 binding site enhancer, UAS. […] Small molecule inhibitors that inhibit RORgamma and RORalpha, or components common to both, will be active in both assays and thus scored as nonselective.
Assay Protocol Summary: For screening, 600 cells in 4 uL/well were dispensed into white solid 1536-well plates (Grenier) using a solenoid-based dispenser. Following transfer of 23 nL compound or DMSO vehicle by a pin tool, the plates were incubated 1 hr at ambient temperature, and 1 uL/well copper sulfate (700 uM final concentration) was added. The plates were centrifuged 15 s at 1000 RPM and incubated 20 hr at ambient temperature. After addition of 1.5 uL Photinus luciferase detection reagent, the plates were incubated 10 min at ambient temperature and then read by an ViewLux (Perkin Elmer) to detect luminescence.

Activity change, negative = inhibition, inactive:
COc1cc(O)c(C(CC(=O)N2CCCC(COc3ccc(F)cc3)C2)c2ccc3c(c2)OCO3)c(OC)c1 (stereo not given) 16.6%
CC1CCCN(C(=O)CC(c2ccccc2)c2ccc(O)cc2)C1 (stereo not given) -19.1%
CC1=C(\C=C/C(C)=C/C=C\C(C)=C\C(=O)O)C(C)(C)CCC1 18.6% [at 20 µM]
Cc1cccc(C(CC(=O)NCc2ccco2)c2ccccc2)c1O (stereo not given) 91.2%
COc1cc(O)c(C(CC(=O)N2CCCC(C)C2)c2ccccc2)c(OC)c1 (stereo not given) 17.8%
COc1cc(O)c(C(CC(=O)N2CCCC(C)C2)c2ccc3ccccc3c2)c(OC)c1 (stereo not given) -28%
COc1cc(O)c(C(CC(=O)N2CCCC(CN3CCCCC3)C2)c2ccc3c(c2)OCO3)c(OC)c1 (stereo not given) -29.6%
COc1cc(O)c(C(CC(=O)N2CCCC(C)(C)C2)c2ccc3c(c2)OCO3)c(OC)c1 (stereo not given) -12.2%

Potency, active:
O=S(=O)(c1ccc(NC(=S)N/N=C/c2ccc(Oc3ccccc3)cc2)cc1)N1CCOCC1 2.57 µM
CCOC(=O)Cn1c(CN2CCc3ccccc3C2)nc2c1c(=O)n(C)c(=O)n2C 16.2 µM
Cc1ccc(C)c(/C=N/n2cc(-c3ccccc3)[nH]c2=S)c1 0.911 µM
O=C(NC(=S)Nc1nc(-c2ccccc2)cs1)c1cccnc1 32.3 µM
Cc1cc(C)c2sc(NC(=O)c3ccc(N4C(=O)CCC4=O)cc3)nc2c1 0.407 µM
CC(C)(C)c1ccc([S+](=O)([O-])Nc2ccccc2C(O)(C(F)(F)F)C(F)(F)F)cc1 18.2 µM
CCNC(=O)CCc1nc(-c2ccc(C(C)(C)C)cc2)no1 0.162 µM
Cc1ccc(OCCCC(=O)Nc2nc3ccccc3[nH]2)cc1 8.12 µM
CCOc1cccc(-c2cc(-c3n[nH]c(=S)n3CC)c3ccccc3n2)c1 7.24 µM and 18.2 µM
CCOC(=O)C1CCN(CC(=O)Nc2cc(C)nn2-c2nc3ccccc3s2)CC1 20.4 µM
COC(=O)Cn1c(CN2CCc3ccccc3C2)nc2c1c(=O)n(C)c(=O)n2C 18.2 µM
CCOc1ncccc1C(=O)OCC(=O)Nc1ccc(-c2nc3ccc(C)cc3s2)cc1 7.24 µM
